Values joined by “and” are separate entries in the source; they are usually repeats but may differ in a detail not shown here. Equal entries are not always repeated. Records with an inconclusive call do not appear. Active and inactive are the calls of the source. Unless noted, the rule behind the calls is not given here.
Tests used:
[1] = molecular target: Glucocorticoid receptor (Homo sapiens) (UniProt P04150); assay: qHTS assay for small molecule antagonists of glucocorticoid receptor signaling (AID 588533; active = well fitted inhibition curve with a large enough effect in the signal ratio, with a control signal flat, not every such curve was filed as active; the % refers to the signal ratio;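 note: cells stimulated with 2 nM dexamethasone as agonist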; note: potency is the fitted concentration of half-maximal effect)
Sequence of Glucocorticoid receptor (Homo sapiens) (P04150 whole entry, looked up): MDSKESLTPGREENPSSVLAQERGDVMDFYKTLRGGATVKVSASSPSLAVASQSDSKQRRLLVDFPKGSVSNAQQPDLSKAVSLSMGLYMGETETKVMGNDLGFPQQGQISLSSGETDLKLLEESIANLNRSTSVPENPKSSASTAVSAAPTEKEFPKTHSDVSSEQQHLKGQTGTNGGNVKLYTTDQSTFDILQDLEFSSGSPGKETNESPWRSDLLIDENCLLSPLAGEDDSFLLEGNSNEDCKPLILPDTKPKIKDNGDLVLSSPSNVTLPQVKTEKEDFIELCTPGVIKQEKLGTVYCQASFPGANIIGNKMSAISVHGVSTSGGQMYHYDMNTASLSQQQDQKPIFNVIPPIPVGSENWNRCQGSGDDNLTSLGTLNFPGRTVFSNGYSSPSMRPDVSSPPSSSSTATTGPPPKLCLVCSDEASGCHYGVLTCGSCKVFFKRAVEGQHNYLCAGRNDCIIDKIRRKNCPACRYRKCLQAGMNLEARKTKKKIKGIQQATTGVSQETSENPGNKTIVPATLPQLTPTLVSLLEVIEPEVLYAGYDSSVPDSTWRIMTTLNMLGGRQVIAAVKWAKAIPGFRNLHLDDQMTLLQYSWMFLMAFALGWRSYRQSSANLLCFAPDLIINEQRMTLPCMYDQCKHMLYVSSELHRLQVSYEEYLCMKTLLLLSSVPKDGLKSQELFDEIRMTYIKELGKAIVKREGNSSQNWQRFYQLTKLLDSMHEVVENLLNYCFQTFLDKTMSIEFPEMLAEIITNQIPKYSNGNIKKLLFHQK
Summary of the method: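 Antagonist-mode qHTS: compound titrations added to GRE-bla HeLa cells, then dexamethasone 2 nM final; 18 h, 37 C. CCF4 FRET fluorescence normalized to dexamethasone and DMSO; IC50 from Hill fit.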

[2] = qHTS assay for small molecule antagonists of peroxisome proliferator-activated receptor delta signaling (AID 588535; active = well fitted inhibition curve with a large enough effect in the signal ratio, with a control signal flat, not every such curve was filed as active; the % refers to the signal ratio;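 for max response: cells co-treated with a PPAR-delta agonist as stimulator during compound exposure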); conditions: HEK293T PPARd-UAS-bla, beta-lactamase FRET ratio, 18 h; 460 nm channel
Summary of the method: (§1)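 Compounds tested in titration on PPAR-delta-UAS-bla HEK293T cells grown in charcoal/dextran-stripped serum (2%); beta-lactamase activity read via CCF4 emission at 460 and 530 nm.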

[3] = molecular target: Peroxisome proliferator-activated receptor delta (Homo sapiens) (UniProt Q03181); assay: as above
Sequence of Peroxisome proliferator-activated receptor delta (Homo sapiens) (Q03181 whole entry, looked up): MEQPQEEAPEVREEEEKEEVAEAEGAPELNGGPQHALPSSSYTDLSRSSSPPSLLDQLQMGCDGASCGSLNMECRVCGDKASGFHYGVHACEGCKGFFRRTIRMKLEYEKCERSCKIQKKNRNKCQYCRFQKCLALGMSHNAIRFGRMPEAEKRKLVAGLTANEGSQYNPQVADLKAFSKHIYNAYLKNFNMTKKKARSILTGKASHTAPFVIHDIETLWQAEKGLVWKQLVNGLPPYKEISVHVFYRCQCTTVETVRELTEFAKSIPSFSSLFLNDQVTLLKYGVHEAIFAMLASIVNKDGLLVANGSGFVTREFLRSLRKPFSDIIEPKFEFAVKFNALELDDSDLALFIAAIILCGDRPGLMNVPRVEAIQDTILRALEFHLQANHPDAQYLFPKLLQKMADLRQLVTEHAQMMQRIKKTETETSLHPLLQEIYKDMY
Summary of the method: as §1

[4] = molecular target: Peroxisome proliferator-activated receptor gamma (Homo sapiens) (UniProt P37231); assay: qHTS assay for small molecule antagonists of peroxisome proliferator-activated receptor gamma signaling (AID 588537; active = well fitted inhibition curve with a large enough effect in the signal ratio, with a control signal flat, not every such curve was filed as active; the % refers to the signal ratio;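 note: reporter cells co-stimulated with 50 nM rosiglitazone agonist during compound treatment; % of control where 0% means no effect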)
Sequence of Peroxisome proliferator-activated receptor gamma (Homo sapiens) (P37231 whole entry, looked up): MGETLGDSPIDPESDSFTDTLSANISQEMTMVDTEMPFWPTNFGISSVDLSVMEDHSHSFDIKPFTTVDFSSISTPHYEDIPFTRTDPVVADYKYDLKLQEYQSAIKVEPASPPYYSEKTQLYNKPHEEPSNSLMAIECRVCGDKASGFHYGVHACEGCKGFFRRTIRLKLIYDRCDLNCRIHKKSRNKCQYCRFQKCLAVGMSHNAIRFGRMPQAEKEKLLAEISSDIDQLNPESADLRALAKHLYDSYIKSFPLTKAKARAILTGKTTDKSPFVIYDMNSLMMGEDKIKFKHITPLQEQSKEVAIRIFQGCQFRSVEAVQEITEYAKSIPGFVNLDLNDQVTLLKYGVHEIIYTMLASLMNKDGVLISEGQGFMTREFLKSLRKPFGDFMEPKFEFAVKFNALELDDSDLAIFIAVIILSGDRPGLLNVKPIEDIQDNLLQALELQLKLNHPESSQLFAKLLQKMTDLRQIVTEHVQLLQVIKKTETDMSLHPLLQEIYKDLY
Summary of the method: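 HEK293 cells, PPAR-gamma-UAS-bla, 3000/well. Pre-incubation 6-6.5 h, 37 C. Compound titration with rosiglitazone 50 nM final, 16 h. CCF4 dye, 2 h RT, dual-emission fluorescence.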

[5] = qHTS assay for small molecule activators of the human pregnane X receptor (PXR) signaling pathway (AID 720659); note: 0% is about no effect
[6] = molecular target: Bile acid receptor (Homo sapiens) (UniProt Q96RI1); assay: qHTS assay for small molecule agonists of farnesoid X receptor signaling (AID 588527; calls by dose curve;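 note: series mostly up to about 77 µM; 0% = vehicle basal and 100% = reference agonist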); conditions: HEK293T FXR-UAS-bla, beta-lactamase ratio, 16 h; activation: stronger effect = higher value
Sequence of Bile acid receptor (Homo sapiens) (Q96RI1 whole entry, looked up): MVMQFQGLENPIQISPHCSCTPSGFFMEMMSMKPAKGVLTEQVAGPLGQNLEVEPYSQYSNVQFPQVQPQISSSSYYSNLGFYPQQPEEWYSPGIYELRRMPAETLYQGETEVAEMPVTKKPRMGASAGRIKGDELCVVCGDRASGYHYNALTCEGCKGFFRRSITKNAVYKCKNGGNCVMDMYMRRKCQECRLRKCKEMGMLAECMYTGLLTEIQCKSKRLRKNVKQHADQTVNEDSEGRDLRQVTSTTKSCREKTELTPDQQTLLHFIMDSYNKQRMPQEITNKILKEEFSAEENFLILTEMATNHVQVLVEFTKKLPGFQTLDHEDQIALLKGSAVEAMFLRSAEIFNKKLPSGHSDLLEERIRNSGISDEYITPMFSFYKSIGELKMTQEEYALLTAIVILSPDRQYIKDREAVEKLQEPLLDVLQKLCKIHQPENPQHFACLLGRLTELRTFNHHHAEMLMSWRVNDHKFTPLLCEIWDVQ
Summary of the method: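 FXR-UAS-bla HEK293T cells (10% dialyzed FBS) preincubated 5-7 h at 37 C, then compounds at up to 92 uM for 16 h at 37 C. CCF4 beta-lactamase read-out after 2 h RT. Normalized to chenodeoxycholic acid (100 uM) and DMSO; Hill fit gave EC50 and efficacy.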

[7] = molecular target: Peroxisome proliferator-activated receptor gamma (Homo sapiens) (UniProt P37231); assay: qHTS assay for small molecule agonists of peroxisome proliferator-activated receptor gamma signaling (AID 588536; active = well fitted curve in the direction sought with a large enough effect in the signal ratio, with a control signal flat, not every such curve was filed as active; the % refers to the signal ratio;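 note: 0% = DMSO basal wells and 100% = rosiglitazone at 2 µM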)
Summary of the method: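 Cells were plated and held 6–6.5 h at 37 C, then compounds were added as a titration series. After a further 16 h, CCF4 dye was loaded for 2 h at room temperature and emission at 460/530 nm recorded.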

[8] = qHTS assay for small molecule agonists of the antioxidant response element (ARE) signaling pathway (AID 651741; active = well fitted activation curve with a large enough effect in the signal ratio; the % refers to the signal ratio; note: potency is the fitted concentration of half-maximal effect; for activation: % of control where 0% means no effect)
Summary of the method: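 Beta-lactamase reporter expression driven by the antioxidant response element in HepG2 cells was detected by fluorescence with LiveBLAzer B/G FRET substrate (2 h, room temperature) following 16 h compound treatment at 37 C.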

[9] = qHTS assay for small molecule activators of the nuclear factor-kappa B (NF-kB) signaling pathway (AID 651749; active = well fitted activation curve with a large enough effect in the signal ratio; the % refers to the signal ratio; note: series mostly up to about 77 µM; % of control where 0% means no effect); conditions: NF-kB-bla ME-180 cells, beta-lactamase FRET ratio, 16 h; activation: stronger effect = higher value
Summary of the method: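 Beta-lactamase reporter expression, controlled by NF-kB response elements in ME-180 cells, was quantified fluorometrically via FRET disruption; cells at 2,000/well had been incubated with 23 nL test compound for 16 hr.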

[10] = molecular target: Androgen receptor (Homo sapiens) (UniProt P10275); assay: qHTS assay for small molecule agonists of androgen receptor signaling (AID 588515; active = well fitted curve in the direction sought with a large enough effect in the signal ratio, with a control signal flat; the % refers to the signal ratio; note: % is set by controls: 0 for no effect and ±100 for the full control effect); conditions: AR-UAS-bla HEK293, beta-lactamase ratio, agonist 16 h; stronger effect = higher value
Sequence of Androgen receptor (Homo sapiens) (P10275 whole entry, looked up): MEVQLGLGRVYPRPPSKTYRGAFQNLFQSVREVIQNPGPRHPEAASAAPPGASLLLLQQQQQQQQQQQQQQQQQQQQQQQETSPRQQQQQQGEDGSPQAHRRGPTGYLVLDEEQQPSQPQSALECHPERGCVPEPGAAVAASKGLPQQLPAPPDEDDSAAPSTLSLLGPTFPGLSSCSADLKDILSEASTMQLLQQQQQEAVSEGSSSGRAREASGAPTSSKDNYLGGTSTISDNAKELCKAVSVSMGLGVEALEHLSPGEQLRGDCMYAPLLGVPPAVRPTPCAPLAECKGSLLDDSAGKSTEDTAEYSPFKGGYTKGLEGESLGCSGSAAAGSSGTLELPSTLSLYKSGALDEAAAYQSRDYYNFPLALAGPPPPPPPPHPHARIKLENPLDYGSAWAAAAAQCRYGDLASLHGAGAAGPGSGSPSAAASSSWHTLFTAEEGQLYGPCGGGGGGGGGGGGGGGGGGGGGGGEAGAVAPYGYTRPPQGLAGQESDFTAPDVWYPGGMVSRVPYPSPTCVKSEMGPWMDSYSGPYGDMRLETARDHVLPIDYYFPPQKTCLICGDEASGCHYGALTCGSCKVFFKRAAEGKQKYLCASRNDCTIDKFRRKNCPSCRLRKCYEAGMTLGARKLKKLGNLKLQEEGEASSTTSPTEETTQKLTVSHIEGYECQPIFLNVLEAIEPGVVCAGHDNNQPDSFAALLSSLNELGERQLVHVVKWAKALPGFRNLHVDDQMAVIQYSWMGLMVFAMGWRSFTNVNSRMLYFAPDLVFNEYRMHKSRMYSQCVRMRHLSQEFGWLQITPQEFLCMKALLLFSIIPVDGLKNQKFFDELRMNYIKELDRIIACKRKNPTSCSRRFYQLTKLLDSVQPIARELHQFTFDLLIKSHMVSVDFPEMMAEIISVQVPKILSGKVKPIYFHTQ
Summary of the method: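 Stimulation of an AR-responsive β-lactamase reporter in GripTite HEK293 cells was measured after 16 h compound exposure at 37 °C, via CCF4 fluorescence after 2 h RT. EC50 from Hill fits, normalized to R1881 at 30 nM.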

[11] = molecular target: Androgen receptor (Homo sapiens) (UniProt P10275); assay: qHTS assay for small molecule antagonists of androgen receptor signaling (AID 588516; active = well fitted curve in the direction sought with a large enough effect in the signal ratio, with a control signal flat, not every such curve was filed as active; the % refers to the signal ratio; note: % is set by controls: 0 for no effect and ±100 for the full control effect)
Summary of the method: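 Compounds tested in titration against 10 nM R1881 in AR-responsive bla reporter HEK 293 cells; CCF4 fluorescence (460/530 nm) after 16 h exposure gave IC50 and efficacy.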

[12] = molecular target: Bile acid receptor (Homo sapiens) (UniProt Q96RI1); assay: qHTS assay for small molecule antagonists of farnesoid X receptor signaling (AID 588526; calls by dose curve; note: % is set by controls: 0 for no effect and ±100 for the full control effect)
Summary of the method: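 Concentration-response titrations were fitted to the Hill equation for half-maximal inhibition and maximal response, with data normalised to 50 uM chenodeoxycholic acid and DMSO control wells. Cells: FXR-UAS-bla HEK293T, dialyzed FBS.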

[13] = molecular target: Cytochrome P450 3A4 (Homo sapiens) (UniProt P08684); assay: qHTS Assay for Activators of Cytochrome P450 3A4 (AID 885; active = well fitted curve in the direction sought with a large enough effect; an effect the other way counts as inactive or inconclusive; note: nearly all actives have a fitted effect of over 65% in size)
Sequence of Cytochrome P450 3A4 (Homo sapiens) (P08684 whole entry, looked up): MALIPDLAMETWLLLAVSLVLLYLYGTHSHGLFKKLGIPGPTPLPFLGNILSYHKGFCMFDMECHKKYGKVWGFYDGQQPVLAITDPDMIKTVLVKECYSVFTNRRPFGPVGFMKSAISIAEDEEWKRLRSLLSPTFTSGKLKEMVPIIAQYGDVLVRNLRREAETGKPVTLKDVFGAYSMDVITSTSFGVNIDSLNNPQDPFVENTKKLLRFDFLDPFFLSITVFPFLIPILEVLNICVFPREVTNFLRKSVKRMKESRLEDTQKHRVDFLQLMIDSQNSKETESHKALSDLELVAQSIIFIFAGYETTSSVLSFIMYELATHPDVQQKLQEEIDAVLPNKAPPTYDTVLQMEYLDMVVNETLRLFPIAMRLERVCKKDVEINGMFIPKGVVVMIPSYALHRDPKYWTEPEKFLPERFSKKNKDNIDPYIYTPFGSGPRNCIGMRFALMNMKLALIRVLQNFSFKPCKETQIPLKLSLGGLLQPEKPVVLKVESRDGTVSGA
Summary of the method: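 Human CYP3A4 dealkylates Luciferin-PPXE to luciferin, which luciferase detection converts to light. Substrate was at its KM (25uM), buffer 200mM KPO4, reaction 60 min at RT.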

[14] = MultiTox-Fluor Cytotoxicity Assay - LYMP1-002 - Live Cells (AID 955; active = well fitted curve in the direction sought with a large enough effect; an effect the other way counts as inactive or inconclusive;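 note: potency is the fitted concentration of half-maximal effect; cells exposed to compound for 16 hours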)
Summary of the method: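 In this qHTS viability format, lymphoblastoid cells (LYMP1-002, human) received compound for 16 hr at 37 C. Fluorogenic GF-AFC cleavage by viable cells was detected at 405/510 nm after 1 h at room temperature.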

[15] = MultiTox-Fluor Cytotoxicity Assay - LYMP1-002 - Dead Cells (AID 960; active = well fitted curve in the direction sought with a large enough effect; an effect the other way counts as inactive or inconclusive; note: potency is the fitted concentration of half-maximal effect; nearly all actives have a fitted effect of over 60% in size)
Summary of the method: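 Concentration-dependent increases in membrane-leaked protease activity are quantified in LYMP1-002 cells after 16 hr treatment; values are normalized against DMSO and tetraoctylammonium bromide (15 uM) controls and AC50 derived by Hill modeling.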

CCN(CC)c1nc(C)cc(OP(=S)(OC)OC)n1
56.7%: max response [2]
inactive: Potency [1] | Potency [3] | Potency [4] | outcome [5]

CCCCC(CC)C(=O)Cl (stereo not given)
9%: max response [2]
inactive: activation [6] -2.28% | Potency [1] | Potency [3] | Potency [7] | Potency [4] | Potency [8] | activation [9] -0.95% | outcome [5]

O=S1OC[C@@H]2[C@H](CO1)[C@@]1(Cl)C(Cl)=C(Cl)[C@]2(Cl)C1(Cl)Cl (stereo not given in full)
active: Potency [8] 24.3 µM
inactive: activation [10] -8.15% and -7.22% | Potency [11] | activation [6] 1.84% and 4.33% | Potency [7] | activation [9] 0.712% and 0.812%

Cc1cnc(C2=NC(C)(C(C)C)C(=O)N2)c(C(=O)O)c1 (stereo not given)
-1.47%: max response [2]
inactive: activation [10] -8.96% and 2.01% | Potency [11] | Potency [3] | Potency [7] | Potency [8]

Cc1cc(Cl)ccc1OC(C)C(=O)O (stereo not given)
inactive: Potency [3] | Potency [4] | Potency [8] | activation [9] -2.72% | outcome [5]
36.3%: max response [2]

CCCCC(CC)CO[N+](=O)[O-] (stereo not given)
-28%: max response [2]
inactive: Potency [1] | Potency [3] | Potency [7] | Potency [4] | outcome [5]

Clc1ccc([C@]2(Cn3cncn3)C[C@H](Br)CO2)c(Cl)c1
inactive: Potency [12] | Potency [1] | Potency [3] | Potency [7] | Potency [4] | activation [9] -1.6% and -1.96%
7.61% and -41.8%: max response [2]

CC1(C)Cc2cccc(O)c2O1
inactive: Potency [4] | Potency [8] | outcome [5]

O=C1NCCN1Cc1ccc(Cl)nc1
-14.3%: max response [2]
inactive: activation [10] 5.64% | Potency [11] | Potency [1] | Potency [3] | Potency [7] | Potency [8] | activation [9] -1.02% | outcome [5]

CS(=O)(=O)c1cc(C(F)(F)F)ccc1C(=O)c1cnoc1C1CC1
inactive: Potency [3] | activation [9] 0.439%
51.3%: max response [2]

CCNP(=S)(OC)O/C(C)=C/C(=O)OC(C)C (stereo not given)
inactive: Potency [1] | Potency [7] | Potency [4] | activation [9] 0.112%

O=P(O)(O)CCCl
inactive: Potency [12] | activation [6] 4.97% and -5.97% | Potency [3] | Potency [4] | Potency [8] | activation [9] 1.25% and -0.207% | outcome [5]
-15.9%: max response [2]

Cn1cc(-c2ccccc2)c(=O)c(-c2cccc(C(F)(F)F)c2)c1
16.9%: max response [2]
inactive: Potency [1] | Potency [3] | Potency [7] | Potency [4]

O=C=Nc1ccc(Cl)cc1
-52.1%: max response [2]
inactive: Potency [3] | Potency [7] | Potency [4] | activation [9] -0.765% | outcome [5]

CCCN(CC)CC1COC2(CCC(C(C)(C)C)CC2)O1 (stereo not given)
inactive: Potency [1] | Potency [3] | outcome [5]
36.1%: max response [2]

COC(=O)NS(=O)(=O)c1ccc(N)cc1
inactive: Potency [1] | Potency [3] | Potency [7] | Potency [4] | activation [9] -0.373% and -0.594% | outcome [5]
-5.88%: max response [2]

COc1cnc(OC)n2nc(NS(=O)(=O)c3c(OCC(F)F)cccc3C(F)(F)F)nc12
inactive: Potency [7] | Potency [4] | outcome [5]

C=CC(=O)OCC(CO)(COC(=O)C=C)COC(=O)C=C
active: Potency [14] 3.98 µM | Potency [15] 3.16 µM | Potency [1] 22.4 µM and 20 µM | Potency [8] 24.3 µM
inactive: Potency [13] | activation [6] 1.06%

CCC[CH2][Sn]([CH2]CCC)([O]C(C)=O)[O]C(C)=O
active: Potency [8] 30.6 µM
inactive: activation [6] -0.854% | Potency [4] | activation [9] 0.746% | outcome [5]

COc1cc(Cl)c(OC)cc1Cl
inactive: Potency [1] | Potency [7] | Potency [4] | Potency [8] | activation [9] -1.99%

c1cc[n+]2c(c1)-c1cccc[n+]1CC2
inactive: Potency [1] | Potency [3] | Potency [7] | Potency [4] | activation [9] -2.74%
45.8%: max response [2]
active: Potency [8] 8.63 µM

CCN(CC)C(=O)C(C)Oc1cccc2ccccc12 (stereo not given)
inactive: Potency [12] | activation [6] -1.49% | Potency [7] | Potency [4] | Potency [8]

O=C(NC(=O)c1c(F)cccc1F)Nc1ccc(OC(F)(F)C(F)OC(F)(F)F)c(Cl)c1 (stereo not given)
59.9%: max response [2]
inactive: Potency [1] | Potency [3] | Potency [7] | activation [9] 1.61% | outcome [5]

CCNc1nc(NCC)nc(SC)n1
inactive: Potency [1] | Potency [7] | activation [9] 0.586% | outcome [5]

NS(=O)(=O)C(F)(F)C(F)(F)C(F)(F)C(F)(F)C(F)(F)C(F)(F)C(F)(F)C(F)(F)F
active: Potency [8] 68.6 µM
inactive: activation [6] 4.62% | Potency [1] | Potency [3] | activation [9] 3.4%
101%: max response [2]

CCOP(=O)(OCC)SCCSCC
inactive: Potency [7] | Potency [4] | activation [9] 0.345% | outcome [5]

O=C(O)c1nc(Cl)ccc1Cl
inactive: Potency [1] | outcome [5]

COCC(=O)N(c1c(C)cccc1C)[C@H](C)C(=O)OC
inactive: activation [6] 0.109% | Potency [7] | Potency [4] | Potency [8]

O=S(=O)(O)C(F)(F)C(F)(F)C(F)(F)C(F)(F)C(F)(F)C(F)(F)F
-35.3% and 95.7%: max response [2]
inactive: Potency [12] | activation [6] -1.09% and 0.298% | Potency [1] | Potency [3] | Potency [7] | Potency [4] | activation [9] 0.018% and -0.659% | outcome [5]

Source: PubChem BioAssay (NCATS)
